About 2,100 (0.53%) of roughly 400,000 compounds were called active. Roughly 14% stayed inconclusive and do not appear here. The rule behind the calls is not given here. Many of the other results were omitted from the sample, so actives are more common in it than they were.

For the assay, the target named is Ataxin-2 (Homo sapiens) (UniProt Q99700). In words: qHTS for Inhibitors of ATXN expression. It counts as functional.
Ataxin-2 (Homo sapiens), sequence (Q99700 whole entry): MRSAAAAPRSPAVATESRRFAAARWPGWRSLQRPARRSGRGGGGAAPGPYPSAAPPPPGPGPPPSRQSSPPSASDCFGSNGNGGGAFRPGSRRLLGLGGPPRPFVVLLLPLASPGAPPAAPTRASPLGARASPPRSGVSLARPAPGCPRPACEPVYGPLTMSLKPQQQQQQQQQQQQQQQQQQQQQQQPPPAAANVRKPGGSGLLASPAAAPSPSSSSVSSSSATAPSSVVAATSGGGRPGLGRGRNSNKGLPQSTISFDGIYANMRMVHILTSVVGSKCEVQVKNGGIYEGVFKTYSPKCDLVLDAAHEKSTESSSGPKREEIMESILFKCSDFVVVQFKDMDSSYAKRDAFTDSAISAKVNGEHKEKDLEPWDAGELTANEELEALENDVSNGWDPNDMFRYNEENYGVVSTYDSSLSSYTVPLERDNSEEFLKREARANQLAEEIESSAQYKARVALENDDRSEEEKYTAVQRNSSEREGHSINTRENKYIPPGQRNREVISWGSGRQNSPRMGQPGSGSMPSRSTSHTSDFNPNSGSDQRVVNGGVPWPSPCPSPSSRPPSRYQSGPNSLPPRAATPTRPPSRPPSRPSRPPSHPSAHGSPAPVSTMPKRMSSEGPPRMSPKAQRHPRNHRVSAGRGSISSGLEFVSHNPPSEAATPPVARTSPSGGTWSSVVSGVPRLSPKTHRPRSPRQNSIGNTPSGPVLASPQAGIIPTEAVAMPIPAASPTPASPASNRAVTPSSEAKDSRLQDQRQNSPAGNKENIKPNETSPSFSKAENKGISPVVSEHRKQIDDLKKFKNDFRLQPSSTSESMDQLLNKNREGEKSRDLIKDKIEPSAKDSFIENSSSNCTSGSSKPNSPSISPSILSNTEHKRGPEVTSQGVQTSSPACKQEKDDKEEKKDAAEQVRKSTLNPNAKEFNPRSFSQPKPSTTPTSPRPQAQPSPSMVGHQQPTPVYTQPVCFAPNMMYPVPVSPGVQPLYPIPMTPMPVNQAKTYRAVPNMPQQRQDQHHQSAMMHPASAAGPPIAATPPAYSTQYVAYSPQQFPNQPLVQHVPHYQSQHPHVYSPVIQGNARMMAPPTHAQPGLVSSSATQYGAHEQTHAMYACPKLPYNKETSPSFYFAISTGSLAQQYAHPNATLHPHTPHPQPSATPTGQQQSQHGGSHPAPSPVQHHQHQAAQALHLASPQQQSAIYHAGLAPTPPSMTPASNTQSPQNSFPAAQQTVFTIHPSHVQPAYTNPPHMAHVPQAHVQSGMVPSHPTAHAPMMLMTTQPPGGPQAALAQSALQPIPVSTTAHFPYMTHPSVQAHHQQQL
Turning to `O=C(CSc1ncccn1)N1CCc2ccccc2C1`, the Potency entry is “inactive”.

`C=CC[C@@H](Cc1ccc(F)cc1)C(=O)OC[C@H]1CCCN1C(=O)[C@@H](CC=C)CC(=O)N(CCO)Cc1ccccc1`: the Potency is 39.8 µM (active). Under `CCOC(=O)c1c(NC(=O)c2nn(C)cc2[N+](=O)[O-])sc(C)c1C` stands “inactive”; under `COC(=O)Cc1csc(N/C=C2/C(=O)N(c3cccc(C(F)(F)F)c3)C(=O)c3ccccc32)n1`, “inactive”.

Take `CN(C)CCCNC(=O)C[C@H]1C[C@H](C(=O)N2CCOCC2)[C@@]2(CCC3CCCC3)c3[nH]c4cc(-c5ccco5)ccc4c3CCN2C1=O`: the Potency is 35.5 µM (active). The value for `C/N=C1\C(=O)c2ccccc2C(O)=C1N(C(C)=O)c1ccc(Br)cc1` was 14.1 µM (active); that for `COC(=O)[C@]12CCCCC=C1N(CCC1=CCCCC1)C(=O)[C@H](CC(=O)NCCc1ccccc1OC)C2` was 39.8 µM (active). Under `COc1cccc(Nc2nc(N)c([N+](=O)[O-])c(NCc3ccccc3)n2)c1` stands 31.6 µM (active); under `CCCCCCc1cc2cc(-c3nnc(-c4ccc(C)cc4)o3)c(=O)oc2cc1O`, “inactive”; under `COc1ccc(-c2nc(CN3CCN(Cc4cccc(Cl)c4)CC3)c(C)o2)cc1`, “inactive”. The value for `O=C1CSC(N/N=C/c2ccncc2)=N1` was “inactive”; that for `COc1cc(/C=C(\C#N)c2nc3cc(C)ccc3[nH]2)ccc1OC(C)C` was “inactive”. In the case of `COc1ccc(C(=O)/C=C/C(=O)N(CC(=O)NC2CCCCC2)Cc2ccccc2OC)c(O)c1`, the Potency is 26.7 µM (active). As to `COCCCNC(=S)N/N=C/c1ccc2c(c1)OCO2`, the Potency result was “inactive”. Consider `CSC1=N/C(=C/c2cccnc2)C(=O)N1Cc1ccccc1`, for which the Potency entry was “inactive”. On to `CC(=O)Oc1cc2oc(=O)cc(C)c2cc1OC(C)=O`, for which the Potency entry was “inactive”. Under `O=C(/C=C/Sc1ccccc1)c1ccccc1` stands 15.8 µM (active); under `CC(C)(C)c1ccc(OCC(=O)Nc2cccc(S(=O)(=O)NC3=NCCCCC3)c2)cc1`, “inactive”; under `COc1ccc(OC)c(/C=C/C(=O)N(C)CC(=O)Nc2cc(C)ccc2C)c1`, “inactive”. The value for `O=[N+]([O-])c1cc([N+](=O)[O-])c2[nH]nc(-c3ccccc3)c2c1` was “inactive”. Under `Cc1[nH]c(N=Nc2ccccc2)nc1N=Nc1ccccc1` stands 20 µM (active).

For `CC[C@]12c3[nH]c4ccccc4c3CCN1C(=O)C(CC(=O)NC/C=C(\C)CCC=C(C)C)C[C@@H]2C(=O)N1CCN(C(=O)c2ccco2)CC1` (stereo partly specified), the Potency was 31.6 µM (active). With `Cc1ccc(S(=O)(=O)NC(C)C(=O)OCC(=O)Nc2sccc2C(N)=O)cc1` (stereo unspecified), the Potency result was “inactive”. As to `COCC(=O)Nc1nc2n(n1)C(c1ccc(Cl)cc1)CC(c1ccc(OC)cc1)N2` (stereo unspecified), the Potency result was “inactive”. The value for `O=C(CCl)N1N=C(c2cccs2)CC1c1ccco1` (stereo unspecified) was 5.32 µM (active). Under `NC(c1csc(Nc2ccc(C(=O)c3ccccc3)cc2)n1)C1CCCCC1` (stereo unspecified) stands 31.6 µM (active). The value for `COC(c1ccccc1)(c1ccccc1)C(Oc1nc(C)cc(C)n1)C(=O)O` (stereo unspecified) was “inactive”. Regarding `Cc1ccc(Cn2c(=N)n(CC(=O)c3ccc([N+](=O)[O-])cc3)c3ccccc32)cc1`, the Potency was 22.4 µM (active). The value for `CC(=O)OCCCCCCCCCCC[N+]1(C)CCCCC1` was “inactive”; that for `C=CCN(C(=O)CSc1nc2ccsc2c(=O)n1Cc1ccccn1)c1ccccc1` was “inactive”. As to `CC(C)C[C@H](NC(=O)c1[nH]cnc1C(=O)N[C@@H](Cc1ccccc1)C(=O)OC(C)(C)C)C(=O)OC(C)(C)C`, the Potency was 25.1 µM (active).

For `O=C(CNC(=O)C1CCCCC1)OCn1nnc2ccccc2c1=O`, the Potency entry was “inactive”. As for `COc1cc(N)ccc1Nc1c2ccccc2nc2ccccc12`, the Potency result was “inactive”.

Regarding `N=C(NOC(=O)c1cnn(-c2ccccc2)c1C(F)(F)F)c1cc(C(F)(F)F)cc(C(F)(F)F)c1`, the Potency result is “inactive”. The value for `CC1=C/C(=N\OS(=O)(=O)c2ccccc2)C(C(C)C)=CC1=O` was 31.6 µM (active). On to `Cc1cc(C)nc(Sc2ncnc(N)c2[N+](=O)[O-])n1`, for which the Potency was 16.8 µM (active). The value for `Cc1cc(N2CCOCC2)n2ncc(-c3ccccc3Cl)c2n1` was “inactive”. The value for `COc1ccc(C(=O)NCCNc2nc3c(C)cccc3cc2C#N)cc1` was “inactive”; that for `Cc1c(Cc2ccccc2)sc(/N=C/c2c(O)ccc3ccccc23)c1C(N)=O` was “inactive”. Under `O=c1cc(CSc2nc(O)c3ccccc3n2)c2ccc(O)cc2o1` stands “inactive”; under `CCN(C(=O)CSc1nnc(C2CC2)n1-c1ccccc1)C1CCS(=O)(=O)C1` (stereo unspecified), “inactive”; under `Cc1ccccc1CS(=O)(=O)c1nnc([C@H](Cc2ccccc2)NC(=O)OC(C)(C)C)o1`, 35.5 µM (active). `O=S(=O)(/C=C/c1ccccc1)NCc1ccccc1Cl`: the Potency result is “inactive”. Under `O=C(c1ccccc1)c1ccccc1N1C(=O)C=CC1=O` stands 23.8 µM (active); under `Cc1ccc(-n2[nH]c(C)c(/C=N/Nc3ccc([N+](=O)[O-])cc3[N+](=O)[O-])c2=O)cc1`, 14.1 µM (active); under `CN(C)CC(O)c1ccc(C=Cc2ccc(Cl)cc2)cc1` (stereo unspecified), 31.6 µM (active). The value for `CC(=O)c1ccccc1NC(=O)COC(=O)c1cc[n+]([O-])cc1` was “inactive”; that for `COc1cccc(OC)c1-c1nn2c(-c3cc(-c4ccccc4)[nH]n3)nnc2s1` was 31.6 µM (active).

Take `CCN(C(=O)COC(=O)c1cc(-c2ccc(C)o2)nc2ccccc12)C1CCS(=O)(=O)C1` (stereo unspecified): the Potency result is “inactive”.

`Cc1cccc(/C=C(\C(=O)C(=O)O)c2ccc3ccccc3n2)c1`: the Potency result was “inactive”. For `Cc1sc(NC(=O)/C=C/c2ccco2)c(C(=O)OC(C)C)c1C`, the Potency entry was “inactive”. As to `CCc1sc(NC(=O)CN2CCC(C(N)=O)CC2)nc1-c1ccccc1`, the Potency result is “inactive”. Under `Cc1cc(C)cc(CC2CC(=O)N(c3cc(C)ccc3C)C2=O)c1` (stereo unspecified) stands “inactive”; under `COc1cccc(C2C=C(c3cccs3)Nc3ncnn32)c1OC` (stereo unspecified), “inactive”; under `CCOC(=O)C1=CN(CC2CCCO2)C=C(C(=O)OCC)C1c1ccccc1C(F)(F)F` (stereo unspecified), “inactive”. The value for `CCCc1cc(=O)oc2cc(OCC(=O)NCCN3CCOCC3)c(Cl)cc12` was “inactive”. Under `CC1(C)C(=O)C=CC(=O)C(C)(C)C(=O)C=CC(=O)C(C)(C)C2=CC=C(O2)C(C)(C)C(=O)C=CC1=O` stands 39.8 µM (active); under `CC(=O)N(Cc1ccccn1)Cc1ccco1`, “inactive”. `CC[C@]12c3[nH]c4ccc(Cl)cc4c3CCN1C(=O)[C@@H](CC(=O)NC/C=C(\C)CCC=C(C)C)C[C@@H]2C(=O)N1CCN(C(=O)C2CC2)CC1`: the Potency was 25.1 µM (active). The value for `CCOCCCn1c(=N)c(C(=O)NCc2cccnc2)cc2c(=O)n3ccccc3nc21` was “inactive”; that for `Cc1ccc(OCC(=O)Nc2ccc(S(=O)(=O)NC3=NCCCCC3)cc2)cc1` was “inactive”. The value for `Cc1cc(C)c2oc(C(=O)N3CCN(C)CC3)cc(=O)c2c1` was “inactive”; that for `O=[N+]([O-])c1c(Nc2ccc(O)cc2)cc(Cl)c2nonc12` was 2.24 µM (active). The value for `O=C(COC(=O)c1cc(S(=O)(=O)N2CCCC2)ccc1O)NCCc1ccccc1` was “inactive”; that for `O=C1c2sccc2-c2cccc3cccc1c23` was “inactive”. For the compound `CCc1nc2ccc(C(=O)Nc3cccc(OC)c3)cn2c1N(CCC(C)C)CCN(C)C`, the Potency was 14.1 µM (active). The value for `CCc1cc(=O)oc2c3c(c(Cl)cc12)OCN(Cc1cccc(OC)c1)C3` was “inactive”; that for `O=C(O)c1ccc(/C=C/c2nc(O)c3c4c(sc3n2)CCC4)cc1` was “inactive”. Under `Cc1ccc(Nc2nc(N)nc(CSc3nc4ccccc4s3)n2)cc1` stands 39.8 µM (active); under `COc1ccc(Cl)cc1NC(=O)CNC(c1ccccc1)c1ccccc1`, “inactive”. The value for `Cc1cc(N2CCN(c3ccc(C(F)(F)F)cc3[N+](=O)[O-])CC2)c2ccccc2n1` was “inactive”; that for `Nc1ccc2nn(-c3ccccc3)nc2c1` was “inactive”; that for `O=C(COc1ccccc1F)Nc1ccc(Cl)c(-c2nc3ccccc3[nH]2)c1` was 39.8 µM (active). Regarding `O=C(CCCCC(=O)NN=Cc1ccc2c(c1)CCC2)NN=Cc1ccc2c(c1)CCC2`, the Potency entry was “inactive”. The value for `Cc1nc(NC(=O)/C=C/c2ccccc2)sc1C(=O)Nc1ccc(Cl)cc1` was 39.8 µM (active); that for `CCn1cc(Cl)c(C(=O)Nc2cc(C(=O)OC)cc(C(=O)OC)c2)n1` was “inactive”; that for `CC1CCC2C(=O)N(c3ccc(C(=O)Oc4cccc5cccnc45)cc3)C(=O)C2C1` (stereo unspecified) was “inactive”. As to `CCN(CC)S(=O)(=O)c1ccc(N2CCCC2)c(NS(=O)(=O)c2cccs2)c1`, the Potency result was “inactive”. Under `COc1ccc(C(=O)N/N=C\c2coc3ccccc3c2=O)cc1` stands “inactive”. Under `O=C(Nc1ccn(CCCN2CCN(Cc3cccc4ccccc34)CC2)c(=O)n1)OCc1ccccc1` stands 14.1 µM (active); under `COc1ccccc1NC(=O)c1sc2nc(-c3ccco3)ccc2c1N`, “inactive”; under `O=C(COC(=O)CCS(=O)(=O)c1ccccc1)Nc1ccccc1`, “inactive”.

Take `Nc1nnn(CC(=O)N/N=C/c2ccncc2)n1`: the Potency result was “inactive”. Under `Cc1ccc(C)c(-n2c(N)c(C#N)c3nc4ccccc4nc32)c1` stands “inactive”; under `CCc1c(C)c2ccc(O)c(CN3CCCC3)c2oc1=O`, “inactive”. The value for `O=C(NCCO)c1cc2cc(Cl)cc(Cl)c2oc1=O` was “inactive”.

With `COCCn1c(N)c(C(=O)NCc2cccs2)c2nc3ccccc3nc21`, the Potency entry was “inactive”. The value for `CCOC(=O)c1cc(C(=O)c2cc(Cl)ccc2O)coc1=N` was “inactive”; that for `COc1cc2c(cc1OC)C(c1ccccc1)N(C(=O)CCl)CC2` (stereo unspecified) was 25.1 µM (active); that for `O=C(O)c1ccc(NC2=C/C(=N/S(=O)(=O)c3ccccc3)c3ccccc3C2=O)cc1` was 39.8 µM (active). Under `CCCCc1ccc(Nc2nc(O)cc(CCC)n2)cc1` stands 39.8 µM (active).

The record behind these values is ChEMBL document CHEMBL1201862, “PubChem BioAssay data set” (2004).
